# Target: Calmodulin-1 (Homo sapiens) (UniProt P0DP23)
# Test: CALM1 binders on microarrays, EGTA buffer, profiling panel, biochemical, small-molecule microarray, Cy5-labelled CALM1 (AID 1111);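 note: labelled calmodulin applied in Tris saline Tween buffer holding calcium plus EGTA and DTT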
# Conditions: Cy5-CALM1 binding fluorescence, higher = more signal
row,SMILES,composite z-score
1,CC(C)c1ccc(NN2C(C(O)c3ccc(N(C)C)cc3)C=CC3C(=O)N(c4ccccc4)C(=O)C32)cc1 (centres undefined),1.44
2,CC(C)NC(=O)[C@@H]1c2ccccc2C(=O)N(Cc2ccccc2)[C@H]1c1ccc(CO)cc1,-0.472
3,CCOC(=O)C[C@H]1[C@H](OC(=O)c2ccccc2-c2ccccc2)[C@@H](NC(=O)Cc2ccc(OC)cc2)c2cc(OCCCO)ccc2N1C(=O)c1ccccc1,-0.0521
4,Cc1ccc(S[C@]2(C(=O)O)CC(=O)N(C3Cc4ccccc4C3)[C@@H]2c2ccc(CO)cc2I)cc1,-0.212
5,CC(C)(C)OC(=O)CC[C@@]1(C(=O)NCCN2CCOCC2)N=C(c2ccc(OCCCO)cc2)O[C@@H]1c1ccccc1,1.59
6,CCCN1C(=O)[C@@]2(CCC(=O)OC(C)(C)C)N=C(c3ccc(OCCCO)cc3)O[C@H]2c2ccccc21,0.786
7,COCCOC(=O)N1C(=O)[C@@]2(c3cc(C#CCC(C(=O)OC)C(=O)OC)ccc31)[C@H](c1ccc(O)cc1)N1[C@H](c3ccccc3)[C@H](c3ccccc3)OC(=O)[C@H]1[C@@H]2C(N)=O,0.537
8,N#Cc1ccc(NN2C(C(O)c3ccc([N+](=O)[O-])cc3)C=CC3C(=O)N(c4ccccc4)C(=O)C32)cc1 (centres undefined),0.971
9,COCC(=C=CC[C@H](O)c1ccc(OCCO)cc1)C[C@H](O)c1cc(Cl)cc(Cl)c1O,-0.281
10,CCOC(=O)C1=CC[C@@H](c2ccccc2)N(S(=O)(=O)c2ccc(C)cc2)[C@H]1C(=O)OCC,0.784
11,CCCCCN1CC=CC23O[C@@H]4C=CCOC(=O)[C@@H]4[C@H]2C(=O)N(CCCO)[C@@H]3C1=O (some centres undefined),-0.568
12,C[C@]1(C(=O)NCc2ccccc2)c2ccccc2C(=O)N(Cc2cc(F)cc(C(F)(F)F)c2)[C@H]1c1ccc(CO)cc1,-0.595
13,COc1ccc(C(O)C2C=CC3C(=O)NC(=O)C3N2Nc2ccccn2)cc1OCc1ccccc1 (centres undefined),0.916
14,C=C(CCCC)C(=O)CC[C@H](OC(=O)c1cccnc1)c1cccc(OCCO)c1,-0.538
15,O=C1OCCC/C=C\[C@H]2OC34C=CCN(Cn5nnc6ccccc65)C(=O)[C@H]3N(CCCCCO)C(=O)[C@@H]4C12 (some centres undefined),-0.709
16,CC(C)CNC(=O)[C@@H]1c2ccccc2C(=O)N(Cc2cc(C(F)(F)F)cc(C(F)(F)F)c2)[C@H]1c1ccc(CO)cc1,-0.128
17,CC(C)(C)N1CC=CC23O[C@@H]4C=CCOC(=O)[C@@H]4[C@H]2C(=O)N(CCCCCO)[C@@H]3C1=O (some centres undefined),-0.821
18,CCOC(=O)C[C@H]1[C@H](OC(=O)c2ccc(-c3ccccc3)cc2)[C@@H](NC(=O)Cc2ccc(OC)cc2)c2cc(OCCCO)ccc2N1C(=O)c1ccc2ccccc2n1,0.882
19,COCCOC(=O)N1C(=O)[C@@]2(c3cc(C#CCNC(N)=O)ccc31)[C@H](c1ccc(O)cc1)N1[C@H](c3ccccc3)[C@H](c3ccccc3)OC(=O)[C@H]1[C@@H]2C(=O)Nc1nc2ccccc2s1,1.41
20,COc1ccc(C#Cc2ccc3c(c2)[C@]2(C(=O)N3)[C@H](C(=O)NC[C@H](O)c3ccccc3)[C@H]3C(=O)O[C@H](c4ccccc4)[C@H](c4ccccc4)N3[C@@H]2c2ccc(OCCO)cc2)cc1,0.841
21,O=C1OCCC=C[C@H]2OC34C=CCN(Cc5ccccc5)C(=O)[C@H]3N(CCCO)C(=O)[C@@H]4C12 (some centres undefined),-0.438
22,COC(=O)[C@@]1(Cc2ccccc2)N=C(c2ccc(OCCCO)cc2)O[C@H]1c1ccccc1N=[N+]=[N-],-0.203
23,COc1ccc(NN2C(C(O)c3ccc(OC)c(OCc4ccccc4)c3)C=CC3C(=O)N(C4CCCCC4)C(=O)C32)cc1 (centres undefined),1.15
24,C=CCC(OC(C)=O)[C@@H]1[C@@H](N(Cc2cccc3ccccc23)C(=O)c2cccc3ccccc23)c2cc(OCCCO)ccc2N1C(=O)c1ccc2ccccc2n1 (some centres undefined),-0.301
25,CC(C)CNC(=O)[C@@]1(c2ccc([N+](=O)[O-])cc2)CC(=O)N(CC23CC4CC(CC(C4)C2)C3)[C@@H]1c1ccc(CO)cc1I,0.404
26,Cc1ccc(S[C@]2(C(=O)NCC(C)C)CC(=O)N(Cc3ccccc3Cl)[C@@H]2c2ccc(CO)cc2)cc1,-0.476
27,[N-]=[N+]=NCc1ccccc1C[C@]1(C(=O)O)N=C(c2ccc(OCCCO)cc2)O[C@H]1c1ccccc1,1.17
28,Cc1ccccc1C(O)C1C=CC2C(=O)N(C)C(=O)C2N1Nc1ccccc1 (centres undefined),2.3
29,O=C1O[C@H](c2ccccc2)[C@H](c2ccccc2)N2[C@H]1[C@@H](C(=O)N1CCN(c3ncccn3)CC1)[C@]1(C(=O)Nc3ccccc31)[C@H]2c1ccc(OCCO)cc1,-0.316

# Reference: PubChem BioAssay
